Compounds without any hit were thinned out: in the full panel of roughly 79,000, 15% have a hit. Values without a mark were called inactive. Calls of active or inactive are those of the source. Cut-off read from the data, not from the text of the source: active = growth inhibition above about 70%; inactive = the rest.

A short description of this test: NCI Yeast Anticancer Drug Screen. Data for the wt2 strain (AID 169).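 Note: 0% = growth of vehicle-treated yeast cultures.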 The settings on record: S. cerevisiae wt2 strain growth inhibition, hits give high values. The method, then:
Growth inhibition of yeast strains with defined genetic alterations is measured as a screen for potential anti-cancer activity. Selected strains with alterations in DNA damage repair or cell cycle control were exposed to compounds and growth inhibition was measured relative to vehicle treated controls. The strain used in this assay is wt2

As for `CC(C)OC(=O)NNc1cccc(Cl)c1`, the growth inhibition reads like this: (at 1.2 µM) 1%; (at 3.7 µM) 13%; (at 11.0 µM) 80% (active); (at 33.0 µM) 97% (active); (at 100.0 µM) 98% (active).

Turning to `C/C(=N\OCC(O)CNCCSCc1ccccc1)c1ccccc1Cl` (stereo not given), the growth inhibition by setting is: (at 1.2 µM) -1%; (at 3.7 µM) 8%; (at 11.0 µM) 11%; (at 33.0 µM) 30%; (at 100.0 µM) 81% (active).

Consider `CC1=NN(C(=O)CC(=O)NC(=O)/C=C\c2ccccc2)C(=O)C1N=Nc1ccc([N+](=O)[O-])cc1` (stereo not given), for which the growth inhibition was 0% (at 1.2 µM); 7% (at 3.7 µM); 39% (at 11.0 µM); 64% (at 33.0 µM); 61% (at 100.0 µM).

With `COc1cc2c(cc1OC)[C@@H](Nc1ccc(C#N)cc1)C1COC(=O)[C@@H]1C2c1cc(OC)c(O)c(OC)c1` (stereo not given in full), the growth inhibition by setting is: (at 1.2 µM) 6%; (at 3.7 µM) 17%; (at 11.0 µM) 46%; (at 33.0 µM) 90% (active); (at 100.0 µM) 93% (active).

As for `COC(=O)C(=O)CC(=O)c1cccc(OC)c1`, the growth inhibition reads like this: (at 1.2 µM) -5%; (at 3.7 µM) 9%; (at 11.0 µM) 27%; (at 33.0 µM) 71% (active); (at 100.0 µM) 92% (active).

For the compound `CCOC(=O)Nc1ccc(C)c(NC(=O)OCC)c1`, the growth inhibition by setting is: (at 1.2 µM) 4%; (at 3.7 µM) 8%; (at 11.0 µM) 10%; (at 33.0 µM) 14%; (at 100.0 µM) 13%.

On to `Oc1ccc(N=Nc2ccc(Cl)cc2)cc1`, for which the growth inhibition runs as follows: (at 1.2 µM) -1%; (at 3.7 µM) 5%; (at 11.0 µM) 93% (active); (at 33.0 µM) 99% (active); (at 100.0 µM) 99% (active).

As to `O=C1C[C@H]2[C@H](c3ccc(Br)cc3)[C@H]3C(=O)c4ccccc4NC(=O)[C@@H]3[C@@]2(O)c2ccccc2N1`, the growth inhibition runs as follows: (at 1.2 µM) 6%; (at 3.7 µM) 11%; (at 11.0 µM) 15%; (at 33.0 µM) 28%; (at 100.0 µM) 30%.

The values are drawn from PubChem BioAssay (NCI).
